This passage reports max response, Potency and outcome results from PubChem BioAssay (NCATS).

Records with an inconclusive call do not appear. Calls of active or inactive are those of the source. Calls follow the shape of the dose curve; as a rule, active = well fitted inhibition curve with a large enough effect; inconclusive = small, poorly fitted or top-dose-only effect; inactive = flat fitted curve, though single readings scatter.

Holding throughout (experiment): Cytotoxic Profiling of Annotated Libraries Using Quantitative High-Throughput Screening (AID 1296008); also: nearly all actives have a fitted effect of over 60% in size
Holding throughout (settings): Five cell lines viability, CellTiter-Glo ATP luminescence, 48-72 h; max response: hits give low values
Background: Cellular ATP, detected with luciferase, serves as a proxy for viable cell number.

For assay [1], the system named is CRL-7250. The method in brief: (§1)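 Cells exposed to compounds for 48 or 72 hr at 37 degrees Celsius. Viability read as ATP-coupled luminescence with CellTiter-Glo after 10 min at room temperature.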
Assay [2] relates to HaCat. The method in brief:
as §1

Assay [3] deals with NIH3T3. A digest of the protocol: as §1
Assay [4] concerns KB-3-1. A digest of the protocol:
as §1

Assay [5] deals with HEK293. A digest of the protocol: as §1
% is scaled to controls: 0 for no effect and ±100 for the full control effect; potency is read from the fitted curve at half-maximal effect.

For the compound `Cc1c(OCc2cccc(-c3ccc(C(=O)O)cc3)c2)cc2c(c1C)C(=O)C(C1CCCC1)C2` (configuration not stated), the figures for the max response in assay [1], in assay [2] and in assay [3] were 3.68% (inactive), -12% (inactive) and -4.46% (inactive), respectively.
Take `CCOc1cc(C(C)(C)C)ccc1C1=NC(C)(c2ccc(Cl)cc2)C(C)(c2ccc(Cl)cc2)N1C(=O)N1CCN(CCCS(C)(=O)=O)CC1` (configuration not stated): the Potency is 5.17 µM (active) in assay [1], 20.6 µM (active) in assay [2] and 9.2 µM (active) in assay [3].
As for `COC(=O)c1cc(Br)cnc1N1CCC(NC2CCCCC2)C(O)C1` (configuration not stated), the outcome in assay [1] and in assay [3] was inactive. Further, the max response in assay [2] is -7.79% (inactive).
Regarding `COc1cc(O)c2c(c1)/C=C/C[C@H](O)[C@H](O)C(=O)/C=C\C[C@H](C)OC2=O`, the Potency in assay [1] is 16.4 µM (active); in assay [2] it was 9.2 µM (active); in assay [3], 5.8 µM (active).
Consider `CCC(CC)(NC(=O)C(C)C)C(=O)N[C@@H](CCCN=C(N)N)C(=O)NC1(C(=O)NC(c2ccc(F)cc2)c2ccc(F)cc2)CCCC1`, for which the max response in assay [1] was 2.72% (inactive); in assay [2] it was -3.8% (inactive); in assay [3], -2.32% (inactive).
For `CC(F)(F)CN1CCOc2c(nn(-c3ccccc3Cl)c2-c2ccc(Cl)cc2)C1=O`, in assay [1], the call was inactive. Moreover, the max response in assay [2] is -16.2% (inactive); in assay [3], -14.8% (inactive).
Take `NC(=O)CCCSc1nc(N)nc(-c2c(Cl)cc3c4c(cccc24)COC3)n1`: the values for the Potency in assay [1], in assay [2] and in assay [3] were 1.46 µM (active), 0.291 µM (active) and 0.731 µM (active), respectively.
On to `Clc1ncoc1-c1c[nH]c2ccccc12`, for which, in assay [1], the result was inactive. The max response in assay [2] was -17.9% (inactive); in assay [3], -6.46% (inactive).
On to `CCC(C)CNCC(=O)N1CCc2sccc2C1COc1cccc(C)c1` (configuration not stated), for which the values for the max response in assay [1], in assay [2] and in assay [3] were -0.461% (inactive), 1.97% (inactive) and -25.4% (inactive), respectively.
Regarding `O=C(Nc1ccccc1)c1ccc(Nc2nnc(-c3ccc(O)cc3)c3ccccc23)cc1`, the figures for the max response in assay [1], in assay [2] and in assay [3] were -21.4% (inactive), -7.55% (inactive) and -26.5% (inactive), respectively.
For the compound `CNC(=O)c1cc(Oc2ccc(NC(=O)c3cccc(C(F)(F)F)c3)cc2)ccn1`, the max response in assay [1] is -16.9% (inactive); in assay [2], -5.26% (inactive); in assay [3], -24.9% (inactive).
For `COc1cc(C(C)C)c(Oc2cnc(N)nc2N)cc1I`, in that order: -1.85% (inactive), -19.2% (inactive) and -1.33% (inactive).
As to `C[C@@H](Nc1ncnc2[nH]c(-c3ccc(O)cc3)cc12)c1ccccc1`, the max response in assay [1] is -9.15% (inactive). In addition, the figures for the Potency in assay [2] and in assay [3] were 0.82 µM (active) and 14.6 µM (active), respectively.
Take `O=C(Cc1c(F)cccc1F)Nc1cc(OCc2ccc(Cl)cc2)ccn1`: the values for the max response in assay [1] and in assay [3] were 3.56% (inactive) and -10.7% (inactive), respectively. Further, the call in assay [4] was inactive.
Regarding `CC(=O)O[C@@]12CO[C@@H]1C[C@H](O)[C@@]1(C)C(=O)[C@H](O)C3=C(C)[C@@H](OC(=O)[C@H](O)[C@@H](NC(=O)OC(C)(C)C)c4ccccc4)C[C@@](O)([C@@H](OC(=O)c4ccccc4)C12)C3(C)C` (some centres not stated), the Potency in assay [1] was 0.005 µM (active); in assay [4] it was 0.0036 µM (active); in assay [3], 0.0224 µM (active).
For the compound `CNc1ccc([N+](=O)[O-])c(Nc2ccc3[nH]ncc3c2)n1`, the Potency in assay [5] was 18.4 µM (active).
Consider `CC(C)c1cc(-c2ccc(F)c3ccccc23)nc(N)n1`, for which the max response in assay [1] is 2.23% (inactive); in assay [4], -2.32% (inactive). The call in assay [3] was inactive.
For `CO[C@@H]1CC(OC2CCC3(C)C(CCC45CCC(C6=CC(=O)OC6)C(C)(CCC43)C5=O)C2)O[C@H](C)[C@@H]1O[C@@H]1O[C@H](CO[C@@H]2O[C@H](CO)[C@@H](O)[C@H](O)[C@H]2O)[C@@H](O)[C@H](O)[C@H]1O` (some centres not stated), the values for the Potency in assay [1] and in assay [4] were 2.46 µM (active) and 3.48 µM (active), respectively. Moreover, the max response in assay [3] is -1.96% (inactive).
For the compound `COc1cccc(NCCC2(c3ccccc3)CC(C)(C)OC(C)(C)C2)c1`, the figures for the max response in assay [1], in assay [4] and in assay [3] were -3.59% (inactive), -14.2% (inactive) and -25% (inactive), respectively.
Take `Cc1cc(N2CCOCC2)ccc1Nc1nc(NC2CCCCC2)c2[nH]cnc2n1`: the Potency in assay [5] is 0.326 µM (active).
Regarding `CS(=O)(=O)Nc1ccc2oc3c(OC(F)F)ccc(C(=O)Nc4c(Cl)cncc4Cl)c3c2c1`, the max response is -13.5% (inactive) in assay [1] and -9.63% (inactive) in assay [3].
As to `CC(C)n1nc(C#Cc2ccccc2)c2c(N)ncnc21`, the Potency is 16.4 µM (active) in assay [1] and 11.6 µM (active) in assay [3].
In the case of `CCn1c(=O)c(-c2ccc(Cl)cc2Cl)cc2cnc(Nc3ccc(N4CCNCC4)c(F)c3)nc21`, the Potency in assay [1] is 1.16 µM (active); in assay [3], 1.03 µM (active).
With `Cn1cc(-c2ccc3c(c2)CCN3C(=O)Cc2cccc(C(F)(F)F)c2)c2c(N)ncnc21`, the Potency in assay [1] is 16.4 µM (active). Also, the max response in assay [3] was -21.2% (inactive).
`CCN(c1cc(-c2ccc(CN3CCOCC3)cc2)cc(C(=O)NCc2c(C)cc(C)[nH]c2=O)c1C)C1CCOCC1`: the max response in assay [1] was -21.9% (inactive); in assay [4], -1.86% (inactive); in assay [3], -11.7% (inactive).
